Screens from PubChem BioAssay.
IDH1 R132H inh: qHTS for Inhibitors of mutant isocitrate dehydrogenase 1 (IDH1): qHTS. Isocitrate dehydrogenase [NADP] cytoplasmic (Homo sapiens), O75874. IDH1-R132H enzyme, NADPH consumption, diaphorase/resazurin fluorescence. Potency, µM (titrated, usually from 76.6 µM), most hits filed as inhibitors. actives 0.093% (n = 390,000). AID 602179, 2012; note: nearly all actives have a fitted effect of over 65% in size
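IDH1-R132H (0.5 ug/mL) preincubated 30 min with compound, then NADPH (0.016 mM) and alpha-KG (2 mM) added; 80 min at RT, pH 7.5. Remaining NADPH coupled via diaphorase/resazurin to fluorescence (540/590 nm); concentration-response curves normalized to no-enzyme control.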
LDHA inh: qHTS assay for inhibitors of human lactate dehydrogenase. AID 1347041, 2019. activity change, % (values are at about 110 or 230 µM). actives 0.15% (n = 480,000). L-lactate dehydrogenase A chain (Homo sapiens), P00338. purified LDHA, NADH/diaphorase-resazurin fluorescence; hits give low values; in the data active = activity change below about -30%; inconclusive = mostly about -25% to -30%
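Human LDH5 (2 nM) was incubated with 0.06 mM NADH and 0.2 mM pyruvate for 5 min at room temperature in Tris pH 7.4. Remaining NADH was coupled through diaphorase/resazurin, and resorufin fluorescence was read at 0 and 20 min.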
PKM2 activator: qHTS Assay for Activators of Human Muscle isoform 2 Pyruvate Kinase | Pyruvate kinase PKM (Homo sapiens), P14618 | purified PKM2, Kinase-Glo ATP luminescence, activation; response scale: 0% is enzyme alone, no compound | Potency, µM (top dose mostly 57.5 µM), actives largely listed as activators | actives 0.34% (n = 260,000); note: nearly all actives have a fitted effect of over 55% in size
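Kinase-Glo luminescence reports ATP generated from ADP (0.1 mM) and PEP (0.5 mM) by purified hPK-M2 after 1 h at room temperature, pH 7.2 imidazole buffer; intermediate enzyme activity allows detecting inhibitors and activators.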
TrxR1 substrate: qHTS Assay for Substrates of Mammalian Selenoprotein Thioredoxin Reductase 1 (TrxR1): qHTS; AID 588456, 2011; purified TrxR1 substrate turnover, NADPH consumption readout; actives 0.01% (n = 390,000); Thioredoxin reductase 1, cytoplasmic (Rattus norvegicus), O89049; Potency, µM (series often up to 114 µM); note: nearly all actives have a fitted effect of over 50% in size
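Rat TrxR1, dispensed at 90 nM, was prereduced with 400 uM NADPH (final) for 5 min at ~22 deg C, then incubated with compound 15 min before 400 uM selenite. A first-read NADPH fluorescence drop versus no-compound background flagged substrates.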
rTrxR1 inhibitor: qHTS Assay for Inhibitors of Mammalian Selenoprotein Thioredoxin Reductase 1 (TrxR1): qHTS; AID 588453, 2011; Thioredoxin reductase 1, cytoplasmic (Rattus norvegicus), O89049; recombinant rTrxR1, NADPH fluorescence consumption, selenite substrate; Potency, µM (series often up to 114 µM), hits mostly inhibitors; actives 1% (n = 390,000); note: nearly all actives have a fitted effect of over 65% in size
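Rat TrxR1 (90 nM in the dispensed reagent) was pre-reduced with 400 uM NADPH for 5 min at room temperature, then incubated with compound for 15 min. After 400 uM selenite was added, NADPH fluorescence (Ex 340/Em 450 nm) was followed for 8 min.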
GLS inhibitor: qHTS for Inhibitors of Glutaminase (GLS); Glutaminase kidney isoform, mitochondrial (Homo sapiens), O94925; GLS enzymatic activity, qHTS titration; actives 0.21% (n = 410,000); Potency, µM (highest dose often 45.5 µM), most hits filed as inhibitors
Target sequence (O94925 whole entry, looked up, canonical isoform): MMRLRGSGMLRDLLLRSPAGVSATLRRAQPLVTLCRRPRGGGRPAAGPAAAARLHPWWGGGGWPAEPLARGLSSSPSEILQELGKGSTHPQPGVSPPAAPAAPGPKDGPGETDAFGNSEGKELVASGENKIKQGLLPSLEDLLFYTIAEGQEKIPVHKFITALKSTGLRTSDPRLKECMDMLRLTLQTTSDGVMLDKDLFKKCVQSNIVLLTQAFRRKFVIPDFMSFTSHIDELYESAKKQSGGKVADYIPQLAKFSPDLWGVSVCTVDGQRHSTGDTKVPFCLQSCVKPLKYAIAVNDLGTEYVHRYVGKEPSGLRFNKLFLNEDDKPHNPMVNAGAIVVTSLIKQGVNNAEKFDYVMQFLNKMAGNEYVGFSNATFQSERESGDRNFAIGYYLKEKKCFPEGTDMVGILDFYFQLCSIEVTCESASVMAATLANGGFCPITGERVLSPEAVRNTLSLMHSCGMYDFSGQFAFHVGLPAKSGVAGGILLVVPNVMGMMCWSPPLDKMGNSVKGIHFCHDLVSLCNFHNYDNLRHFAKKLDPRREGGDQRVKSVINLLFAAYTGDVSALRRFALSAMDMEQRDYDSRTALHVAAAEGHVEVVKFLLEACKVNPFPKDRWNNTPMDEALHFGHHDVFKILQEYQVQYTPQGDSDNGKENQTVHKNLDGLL
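hKGA; 45 mM KH2PO4 pH 8.2 + 0.02% Tween-20; cpd via pin tool; 1 mM Gln soln; GluOx/HRP/Amplex Red; RT 30 min; fluor. t0 & final.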
Each line names hits and unclear results; the compound was inactive in the other large screens. Shown are actives, neighbours in structure and some others; about 1.4% of the full set was active somewhere. Unless noted, calls come from the whole dose curve; as a rule, active = well fitted curve in the direction sought with a large enough effect; inconclusive = small, poorly fitted or top-dose-only effect, or another doubt; inactive = no such curve, though single readings can be large; an effect the other way counts as inactive or inconclusive.

Cc1cc2c(s1)c1cnn(Cc3ccc(Br)cc3)c(=O)c1n2C	none (no result: IDH1 R132H inh, PKM2 activator, TrxR1 substrate, rTrxR1 inhibitor, GLS inhibitor)
NS(=O)(=O)c1cc(C(=O)OCC(=O)Nc2ccccc2[N+](=O)[O-])ccc1Cl	none
CCCCc1c(CCC)c(=N)c2ccccc2n1C	LDHA inh -37
O=C(Cc1ccccc1)Nc1sc2c(c1C(=O)Nc1ccccc1)CCCCC2	rTrxR1 inhibitor 39.8µM (no result: PKM2 activator)
CN(CCOC(=O)/C=C/c1ccco1)Cc1ccccc1	PKM2 activator inconclusive, rTrxR1 inhibitor 45µM, GLS inhibitor inconclusive
COc1ccc(-c2nnc(SCC(=O)Nc3cccc(C)c3)s2)cc1	none (no result: PKM2 activator)
COc1ccc(C(=O)C(CCCCC(CN(C)C)C(=O)c2ccc(OC)cc2)CN(C)C)cc1 (stereo not given)	none
COc1cc(C(C2C(=O)CC(C)(C)CC2=O)C2C(=O)CC(C)(C)CC2=O)cc(OC)c1OC	rTrxR1 inhibitor inconclusive (no result: PKM2 activator)
Cc1ccc(NN2C(=O)C=C(c3ccccc3)C2=O)cc1	rTrxR1 inhibitor 6.3µM, GLS inhibitor inconclusive
COc1ccc(C)cc1-n1ccnc1SCC(=O)Nc1nccs1	none (no result: IDH1 R132H inh, PKM2 activator, TrxR1 substrate, rTrxR1 inhibitor, GLS inhibitor)
CC1(C)CC(=O)C=C(OC(=O)c2ccc(Cl)cc2)C1	rTrxR1 inhibitor 4.5µM
COC(=O)[C@@]1(Cc2ccc(F)cc2)[C@H]2c3cc(C(=O)N4CCCC4)n(Cc4ccc(C)o4)c3C[C@H]2CN1C(=O)c1ccccc1	PKM2 activator 13µM (no result: IDH1 R132H inh, TrxR1 substrate, rTrxR1 inhibitor)
Cc1ccccc1CS(=O)(=O)Cc1ccc(C(=O)NCc2ccccn2)o1	rTrxR1 inhibitor 50µM
CCn1c(=O)c([N+](=O)[O-])c(Cl)c2ccccc21	rTrxR1 inhibitor 2.51µM
O=C(NC(c1ccccc1)c1ccc(Cl)cc1)c1ccc[n+]([O-])c1 (stereo not given)	none (no result: IDH1 R132H inh, PKM2 activator, TrxR1 substrate, rTrxR1 inhibitor, GLS inhibitor)
COC(=O)C1=C(C)N(c2ccc(C(=O)OC)cc2)C(=O)C1	none
O=C(OCC1CCCO1)c1cccc(O)c1 (stereo not given)	none (no result: IDH1 R132H inh, PKM2 activator, TrxR1 substrate, rTrxR1 inhibitor, GLS inhibitor)
Cc1cc(C)c(NC(=O)CSC2=Nc3ccccc3C3=NC(CC(=O)NCc4cccs4)C(=O)N23)c(C)c1 (stereo not given)	IDH1 R132H inh inconclusive, GLS inhibitor 11µM (no result: PKM2 activator)
CCn1c2ccccc2c2cc(CN3CCN(S(=O)(=O)CC)CC3)ccc21	none (no result: IDH1 R132H inh, LDHA inh, TrxR1 substrate, rTrxR1 inhibitor, GLS inhibitor)
Cc1c(C(=O)O)cccc1-c1ccc(C=C(C#N)C#N)o1	none (no result: IDH1 R132H inh, PKM2 activator, TrxR1 substrate, rTrxR1 inhibitor, GLS inhibitor)
CCS(=O)(=O)c1ncc(Cl)c(C(=O)Nc2ccc(S(=O)(=O)N3CCCC(C)C3)cc2)n1 (stereo not given)	PKM2 activator inconclusive, rTrxR1 inhibitor 2.51µM
COc1ccc(N2CSC3=C(C#N)C(c4cc(OC)c(OC)cc4OC)CC(=O)N3C2)c(OC)c1 (stereo not given)	rTrxR1 inhibitor inconclusive
Cc1cccc(-n2nnnc2S(C)(=O)=O)c1	rTrxR1 inhibitor 1.8µM (no result: PKM2 activator)
CO/N=C(\Cn1ncc(N2CCCC2)c(Cl)c1=O)c1ccc(Cl)cc1	PKM2 activator 14µM
CCN1CCN(CCOc2ccc(Cl)cc2)CC1	LDHA inh -33.9
CC(Sc1nc(N)cc(N)n1)C(=O)c1ccc(F)c(F)c1 (stereo not given)	none (no result: IDH1 R132H inh, PKM2 activator, TrxR1 substrate, rTrxR1 inhibitor, GLS inhibitor)
CCOc1cccc2cc(C(=O)N3CCCCCC3)c(=O)oc12	none (no result: IDH1 R132H inh, PKM2 activator, TrxR1 substrate, rTrxR1 inhibitor, GLS inhibitor)
COc1cc(CNC(=O)c2ccc3nc(Cc4ccccc4F)oc3c2)cc(OC)c1OC	none (no result: IDH1 R132H inh, PKM2 activator, TrxR1 substrate, rTrxR1 inhibitor, GLS inhibitor)
Cn1nc(C(=O)Oc2cccc(Cl)c2Cl)c2ccccc2c1=O	none (no result: IDH1 R132H inh, PKM2 activator, TrxR1 substrate, rTrxR1 inhibitor, GLS inhibitor)
CC(CN(C)C)CN1c2ccccc2Sc2ccccc21 (stereo not given)	none (no result: PKM2 activator)
C/C(=N\Nc1nc2c(s1)CCCC2)c1ccccc1	rTrxR1 inhibitor 50.1µM
CNc1oc(-c2ccccc2F)nc1S(=O)(=O)c1ccc2c(c1)OCCO2	none (no result: IDH1 R132H inh, PKM2 activator, TrxR1 substrate, rTrxR1 inhibitor, GLS inhibitor)
COc1cc(CNc2ccc(N3CCN(C(C)=O)CC3)cc2)ccc1OCc1ccccc1	GLS inhibitor 13µM
O=C(c1cc(-c2cccc(Cl)c2)on1)N1CCCCCC1	none
Cc1ccc(CNC(=O)CCS(=O)(=O)c2ccc(Br)cc2)cc1	GLS inhibitor 11.2µM
Cc1nnc(Sc2nc3ccccc3o2)c2ccccc12	rTrxR1 inhibitor 8.9µM
COc1ccc(C(C2C(=O)CC(C)(C)CC2=O)C2C(=O)CC(C)(C)CC2=O)cc1COCC(F)(F)F	rTrxR1 inhibitor 7.9µM
COc1cccc(/C=N/N2C(=O)CSC2=S)c1O	rTrxR1 inhibitor 18µM
Fc1ccc(-c2cnc(COc3ccc(Cl)cc3)o2)cc1	none (no result: IDH1 R132H inh, PKM2 activator, TrxR1 substrate, rTrxR1 inhibitor, GLS inhibitor)
